From the supplement of paper PMC8285479
Structures can show the parent of a compound that is named as a salt. ± gives the standard deviation of the averaged measurements. Over roughly 1,900 compounds, “normalised cell viability (NPI; 0 = phenylarsine oxide control, 1 = DMSO control)” has its median near 1; the lowest 2% begin near 0.039. What follows is part of a selection rich in the lowest values, with near analogues and random picks from the rest.

Tested on: NCI-H1944
Assay: normalised cell viability (NPI; 0 = phenylarsine oxide control, 1 = DMSO control) (fraction of DMSO control); NCI-H1944 is a non-small cell lung cancer line; higher = more viable cells (less compound toxicity)
Conditions: 6 days
[1] = glucocorticoid arm: hydrocortisone 2.75 uM co-treatment, compound 1 µM
[2] = glucocorticoid arm: hydrocortisone 2.75 uM co-treatment, compound 5 µM
[3] = glucocorticoid arm: hydrocortisone 2.75 uM pre-treated 2 days and continued, compound 1 µM
[4] = glucocorticoid arm: hydrocortisone 2.75 uM pre-treated 2 days and continued, compound 5 µM
[5] = glucocorticoid arm: vehicle, compound 1 µM
[6] = glucocorticoid arm: vehicle, compound 5 µM
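Note: CTB read-out in 384-well plates, triplicate wells, NPI normalised per plate against 1 µM phenylarsine oxide (0) and 0.1% DMSO (1) controls.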

How did the normalised cell viability [1] turn out when CC(C)(C(=O)O)c1ccc(C(O)CCCN2CCC(C(O)(c3ccccc3)c3ccccc3)CC2)cc1 (stereo not drawn) [Fexofenadine HCl] was run?
The normalised cell viability was 1.03 ± 0.01.

And the normalised cell viability [2]?
The normalised cell viability was 1.02 ± 0.021.

What about the normalised cell viability [3] of the same molecule?
Its normalised cell viability is 1.037 ± 0.0058.

What about the normalised cell viability [4] of the same molecule?
Its normalised cell viability is 1.05 ± 0.011.

What about the normalised cell viability [5] of the same molecule?
The normalised cell viability was 0.999 ± 0.011.

What about the normalised cell viability [6] of the same molecule?
Its normalised cell viability is 0.998 ± 0.01.

Which normalised cell viability [1] does the source give for CC(C)(C)c1ccc(C(O)CCCN2CCC(C(O)(c3ccccc3)c3ccccc3)CC2)cc1 (stereo not drawn) [Terfenadine] here?
The normalised cell viability was 0.997 ± 0.0027.

What about the normalised cell viability [2] of the same molecule?
Its normalised cell viability is 0.9833 ± 0.0051.

What about the normalised cell viability [3] of the same molecule?
Its normalised cell viability is 1.03 ± 0.017.

What about the normalised cell viability [4] of the same molecule?
Its normalised cell viability is 1.03 ± 0.017.

What about the normalised cell viability [5] of the same molecule?
The normalised cell viability was 0.9927 ± 0.006.

What about the normalised cell viability [6] of the same molecule?
The normalised cell viability was 0.0387 ± 0.043.

Which results are given for CC(C)(C(=O)O)c1ccc(C(O)CCCN2CCC(C(O)(c3ccccc3)c3ccccc3)CC2)cc1 (stereo not drawn) [Fexofenadine hydrochloride]?
normalised cell viability [1]: 1.006 ± 0.0069; normalised cell viability [2]: 1 ± 0.013; normalised cell viability [3]: 0.997 ± 0.013; normalised cell viability [4]: 0.99 ± 0.01; normalised cell viability [5]: 1.003 ± 0.0058; normalised cell viability [6]: 0.9967 ± 0.0035

What does the source list for COc1ccc2c3n(c(=NC(=O)c4cccnc4)nc2c1OC)CCN3?
normalised cell viability [1]: 0.911 ± 0.004; normalised cell viability [2]: 0.628 ± 0.018; normalised cell viability [3]: 0.901 ± 0.012; normalised cell viability [4]: 0.663 ± 0.033; normalised cell viability [5]: 0.9907 ± 0.0049; normalised cell viability [6]: 0.85 ± 0.029

For O=C(Nc1cccc(Nc2ncc(Br)c(NCCc3cnc[nH]3)n2)c1)N1CCCC1, which normalised cell viability [1] is on record?
The normalised cell viability was 0.955 ± 0.015.

What about the normalised cell viability [2] of the same molecule?
Its normalised cell viability is 0.805 ± 0.016.

What about the normalised cell viability [3] of the same molecule?
Its normalised cell viability is 0.939 ± 0.0062.

What about the normalised cell viability [4] of the same molecule?
Its normalised cell viability is 0.859 ± 0.02.

And the normalised cell viability [5]?
Its normalised cell viability is 0.917 ± 0.0095.

And the normalised cell viability [6]?
The normalised cell viability was 0.635 ± 0.029.

CCCn1c(=O)c2[nH]c(-c3ccc(S(=O)(=O)O)cc3)nc2n(CCC)c1=O [1,3-Dipropyl-8-p-sulfophenylxanthine] was tested. Which normalised cell viability [1] did it give?
Its normalised cell viability is 0.9873 ± 0.0049.

And the normalised cell viability [2]?
The normalised cell viability was 0.99 ± 0.01.

What about the normalised cell viability [3] of the same molecule?
The normalised cell viability was 0.994 ± 0.01.

What about the normalised cell viability [4] of the same molecule?
The normalised cell viability was 0.986 ± 0.034.

What about the normalised cell viability [5] of the same molecule?
Its normalised cell viability is 0.996 ± 0.016.

What about the normalised cell viability [6] of the same molecule?
Its normalised cell viability is 0.996 ± 0.0061.

What does the source list for Cc1cc(N)c2ccccc2[n+]1CCCCCCCCCC[n+]1c(C)cc(N)c2ccccc21 [Dequalinium chloride hydrate]?
normalised cell viability [1]: 0.888 ± 0.026; normalised cell viability [2]: 0.0383 ± 0.0062; normalised cell viability [3]: 0.963 ± 0.016; normalised cell viability [4]: 0.0385 ± 0.0016; normalised cell viability [5]: 0.991 ± 0.013; normalised cell viability [6]: 0.00579 ± 0.0022

How did the normalised cell viability [1] turn out when OC[C@H]1O[C@@H](n2cnc3c2N=CNC[C@H]3O)C[C@@H]1O [Pentostatin] was run?
Its normalised cell viability is 1.02 ± 0.011.

And the normalised cell viability [2]?
The normalised cell viability was 1.01 ± 0.022.

And the normalised cell viability [3]?
Its normalised cell viability is 1.03 ± 0.011.

And the normalised cell viability [4]?
The normalised cell viability was 1.04 ± 0.01.

What about the normalised cell viability [5] of the same molecule?
The normalised cell viability was 1.013 ± 0.0058.

And the normalised cell viability [6]?
The normalised cell viability was 1.01 ± 0.011.

What does the source list for N[C@@H](Cc1ccc(O)c(I)c1)C(=O)O [3-Iodo-L-tyrosine]?
normalised cell viability [1]: 0.982 ± 0.01; normalised cell viability [2]: 0.973 ± 0.035; normalised cell viability [3]: 0.991 ± 0.006; normalised cell viability [4]: 0.996 ± 0.066; normalised cell viability [5]: 0.999 ± 0.011; normalised cell viability [6]: 0.998 ± 0.01

N[C@H](CO)C(=O)O [D-Serine] was tested. Which normalised cell viability [1] did it give?
Its normalised cell viability is 1.013 ± 0.0058.

What about the normalised cell viability [2] of the same molecule?
Its normalised cell viability is 1.04 ± 0.06.

And the normalised cell viability [3]?
The normalised cell viability was 0.896 ± 0.27.

What about the normalised cell viability [4] of the same molecule?
The normalised cell viability was 1.02 ± 0.01.

What about the normalised cell viability [5] of the same molecule?
Its normalised cell viability is 1.02.

What about the normalised cell viability [6] of the same molecule?
Its normalised cell viability is 1.017 ± 0.0058.

CN1CCc2cc(O)c(O)cc2C(c2ccccc2)C1 (stereo not drawn) was tested. Which normalised cell viability [1] did it give?
Its normalised cell viability is 1 ± 0.0087.

What about the normalised cell viability [2] of the same molecule?
Its normalised cell viability is 1.02 ± 0.022.

And the normalised cell viability [3]?
The normalised cell viability was 0.876 ± 0.23.

And the normalised cell viability [4]?
Its normalised cell viability is 1.01 ± 0.02.

And the normalised cell viability [5]?
The normalised cell viability was 1.02.

And the normalised cell viability [6]?
The normalised cell viability was 1.023 ± 0.0058.

For CCCS(=O)(=O)Nc1ccc(F)c(C(=O)c2c[nH]c3ncc(-c4ccc(Cl)cc4)cc23)c1F [vemurafenib], which normalised cell viability [1] is on record?
Its normalised cell viability is 1.04 ± 0.011.

And the normalised cell viability [2]?
The normalised cell viability was 1.14 ± 0.02.

What about the normalised cell viability [3] of the same molecule?
Its normalised cell viability is 1.03 ± 0.01.

What about the normalised cell viability [4] of the same molecule?
The normalised cell viability was 1.08 ± 0.01.

What about the normalised cell viability [5] of the same molecule?
Its normalised cell viability is 1.01 ± 0.01.

What about the normalised cell viability [6] of the same molecule?
The normalised cell viability was 1.037 ± 0.0058.

Which results are given for CCCS(=O)(=O)Nc1ccc(F)c(C(=O)c2c[nH]c3ncc(-c4ccc(Cl)cc4)cc23)c1F [Vemurafenib (PLX4032)]?
normalised cell viability [1]: 1.05 ± 0.011; normalised cell viability [2]: 0.997 ± 0.029; normalised cell viability [3]: 1.03; normalised cell viability [4]: 1.01 ± 0.026; normalised cell viability [5]: 1.017 ± 0.0058; normalised cell viability [6]: 1.007 ± 0.0058
